# In PubChem BioAssay (NCATS):
# Values without a mark were called inactive. Inconclusive results are not listed. Where a call stands in place of a potency, no number is given. Calls of active or inactive are those of the source. Calls come from the whole dose curve; as a rule, active = well fitted curve in the direction sought with a large enough effect; inconclusive = small, poorly fitted or top-dose-only effect, or another doubt; inactive = no such curve, though single readings can be large; an effect the other way counts as inactive or inconclusive. Where a SMILES comes first, the peptide text is derived from it.
# Columns and labels:
# [1] = target: Calcium and integrin-binding protein 1 (Homo sapiens) (UniProt Q99828); assay: Primary qHTS for Identification of Calcium Integrin Binding Protein 1 (CIB1) Competitor (AID 1508620);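 note: GST tagged CIB1 binding a fluorescein labelled alphaIIb integrin peptide tracer; top concentration of the series differs between compounds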
# Chain of Calcium and integrin-binding protein 1 (Homo sapiens) (Q99828 whole entry, looked up): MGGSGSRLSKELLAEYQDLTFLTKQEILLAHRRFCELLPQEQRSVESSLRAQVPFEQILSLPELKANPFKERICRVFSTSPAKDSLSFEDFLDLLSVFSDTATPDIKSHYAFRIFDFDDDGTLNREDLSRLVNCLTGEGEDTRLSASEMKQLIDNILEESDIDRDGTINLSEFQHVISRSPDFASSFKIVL
# Outline: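 Fluorescence polarization competition: GST-tagged CIB1 (1 uM final) preincubated with compound 15 min at room temperature, then FITC-labelled alphaIIb peptide (100 nM final) added. After 15 min at room temperature, polarization read at Ex 480/Em 540.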
# [2] = qHTS for activators of Nrf2/ARE signaling pathway screened against the NCATS CANVASS Library (AID 1347391); note: nearly all actives have a fitted effect of over 60% in size
# Outline: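 ARE-bla HepG2 beta-lactamase reporter cells, 2000 cells/well, were preincubated 5 h, then exposed to compounds (11-point series) for 16 h at 37C. CCF4 fluorescence (ex 405, em 460/530 nm) after 2 h at room temperature.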
# [3] = qHTS for activators of dead-cell proteases activity screened against the NCATS CANVASS Library (AID 1347392);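 note: luminescence from protease leaking out of membrane-damaged cells cleaving impermeant substrate; rising signal means more cytotoxicity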
# Outline: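 HepG2 cells, 2000/well, attached 18 h at 37C, then exposed to compounds (11-point qHTS) for 5 h. Dead-cell protease release read as luminescence from cell-impermeant AAF-aminoluciferin substrate after 15 min at room temperature.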
# [4] = qHTS for inhibitors of ER calcium dysfunction: SERCaMP assay screened against the NCATS CANVASS Library (AID 1347393);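 note: series mostly up to about 77 µM; lower secreted reporter signal means inhibitor of ER calcium depletion; nearly all actives have a fitted effect of over 40% in size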
# Outline: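 SH-SY5Y GLuc-SERCaMP, 1000 cells/well, 4 h attach; cpd 16 h, 37C/5% CO2; thapsigargin (added as 6x 600 nM) 4 h; coelenterazine; luminescence. Reduced reporter release = ER Ca stabilization.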
# [5] = Vero-766 cells viability qHTS against the NCATS CANVASS Library: Counterscreen for Zika virus inhibition assay (AID 1347394); note: series mostly up to about 46 µM; nearly all actives have a fitted effect of over 60% in size
# Outline: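 Counterscreen for toxicity: Vero 766 cells exposed 72 h to an 11-point compound series, viability by CellTiter-Glo.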
# [6] = qHTS for inhibitors of Wild type Zika virus screened against the NCATS CANVASS Library (AID 1347396);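 note: ATP luminescence of surviving cells so rescue from viral cell killing; series mostly up to about 46 µM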
# Outline: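 Vero 766 cells, 1000/well, o/n attach; cpds pin-transferred (11-pt qHTS); WT Zika added; 72 h, 37C, 5% CO2; CellTiter Glo lumi. Uninfected + vehicle = 100% inhibition.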
# [7] = Viability qHTS for inhibitors of the SERCaMP assay screened against the NCATS CANVASS Library (AID 1347400); note: series mostly up to about 92 µM; nearly all actives have a fitted effect of over 70% in size
# Outline: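 SH-SY5Y-GLuc SERCaMP MJH297-derived cells (1000 cells/well) were pre-incubated 4 h at 37C, then exposed to compounds for 48 h. Viability was read as CellTiter-Glo luminescence; bortezomib served as positive control.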
# [8] = Redox Reaction Profiling qHTS: Assay Interference Panel against the NCATS CANVASS Library (AID 1347401)
# Outline: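 Compounds in 11-point series incubated with 5 uM resazurin and 200 uM DTT in 50 mM HEPES pH 7.3, 50 mM NaCl. Resorufin fluorescence (Ex 525/Em 598) read before and after 15 min in the dark.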
# [9] = qHTS to identify inhibitors of the type 1 interferon - major histocompatibility complex class I in skeletal muscle: primary screen against the NCATS Mechanism Interrogation Plate v5.0 (MIPE) Libary (AID 1347411); note: nearly all actives have a fitted effect of over 65% in size; note: potency is the fitted concentration of half-maximal effect
# Outline: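 Immortalized human C25cl48 myoblasts with HiBit knocked into endogenous HLA-B*08:01 were stimulated with 4.0 ng/ml IFN-beta and exposed to compounds (11-point 1:3 titration, top 46 uM final) for 24 hrs at 37 C; HiBiT lytic luminescence measured.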
# [10] = qHTS to identify inhibitors of the type 1 interferon - major histocompatibility complex class I in skeletal muscle: primary screen against the NCATS LOPAC collection (AID 1347405);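 note: lytic HiBiT luminescence reporting HLA-B protein level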
# Outline: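 Immortalized human C25cl48 myoblasts with HiBiT knocked into endogenous HLA-B*08:01 were stimulated with 4.0 ng/ml IFN-beta and given compounds in a 7-point, 1:4.3 titration from 46 uM final; after 24 hrs, lytic HiBiT luminescence was read.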
# [11] = qHTS to identify inhibitors of the type 1 interferon - major histocompatibility complex class I in skeletal muscle: primary screen against the NCATS Pharmaceutical Collection (AID 1347407);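 note: luminescence of HiBiT knocked into endogenous HLA-B as interferon-induced MHC class I level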
# Outline: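 A qHTS format is used: 8-point, 1:5 compound series with 46 uM top final concentration, applied alongside 4 ng/ml IFN-beta to HLA-B*08:01-HiBiT knock-in myoblasts. Luminescence is measured after 24 h treatment.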
# [12] = qHTS for inhibitors of adenylyl cyclases using a fission yeast platform: a pilot screen against the NCATS LOPAC library (AID 1347410)
# Outline: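 Inhibition of GNAS-stimulated AC9 activity in S. pombe was inferred from derepression of a PKA-repressed fbp1-GFP reporter, measured as cytometric fluorescence after 18 h at 30C with compounds at up to 57 µM.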
# [13] = target: Protein phosphatase 1D (Homo sapiens) (UniProt O15297); assay: RapidFire Mass Spectrometry qHTS Assay for Modulators of WT P53-Induced Phosphatase 1 (WIP1) (AID 1347424);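 note: amount of dephosphorylated VEPPL-S-QETFS peptide product formed by WIP1; series mostly up to about 63 µM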
# Chain of Protein phosphatase 1D (Homo sapiens) (O15297 whole entry, looked up): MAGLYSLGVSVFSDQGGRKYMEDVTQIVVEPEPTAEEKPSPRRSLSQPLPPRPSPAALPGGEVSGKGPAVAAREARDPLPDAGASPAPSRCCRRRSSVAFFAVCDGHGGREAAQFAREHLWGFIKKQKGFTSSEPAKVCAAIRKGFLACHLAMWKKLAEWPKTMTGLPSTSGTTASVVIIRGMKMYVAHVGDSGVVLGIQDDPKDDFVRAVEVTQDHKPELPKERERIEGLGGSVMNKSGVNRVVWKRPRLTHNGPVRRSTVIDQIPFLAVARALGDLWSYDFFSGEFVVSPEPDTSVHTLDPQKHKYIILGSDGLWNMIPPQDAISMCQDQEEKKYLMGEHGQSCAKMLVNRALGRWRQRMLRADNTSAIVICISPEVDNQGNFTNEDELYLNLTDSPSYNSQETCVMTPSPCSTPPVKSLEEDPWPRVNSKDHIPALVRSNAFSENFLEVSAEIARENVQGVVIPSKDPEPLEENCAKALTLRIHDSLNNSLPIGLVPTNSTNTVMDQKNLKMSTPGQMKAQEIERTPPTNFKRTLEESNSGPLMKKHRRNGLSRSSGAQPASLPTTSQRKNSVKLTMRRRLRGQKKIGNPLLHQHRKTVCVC
# Outline: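 10 nM WIP1 preincubated with compounds 1 hr at room temperature in pH 7.5 Tris buffer with 30 mM MgCl2, 1 mM TCEP; 2 uM VEPPL-pS-QETFS phosphopeptide for 5 min, formic acid quench; dephosphorylated product quantified by RapidFire MS against labelled standard.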
# [14] = target: Protein phosphatase 1D (Homo sapiens) (UniProt O15297); assay: Rhodamine-PBP qHTS Assay for Modulators of WT P53-Induced Phosphatase 1 (WIP1) (AID 1347425)
# Outline: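 Read-out: Rhodamine-PBP fluorescence (ex 525/em 598 nm) for released Pi, read each minute for 11 min after adding 10 uM VEPPL-pS-QETFS; signal taken as f1 minus pre-substrate f0. Enzyme 5 nM WIP1 with 1 hr room-temperature compound preincubation.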
# [15] = Validation qHTS assay for inhibitors of Activation Induced Cytidine Deaminase (AID): UDG Counterscreen signal (AID 1347427)
# Outline: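 Counterscreen read of UDG activity (2 U/mL, 4/3x) in the FRET deamination format with AID (1 uM, 4/3x), DJC20/DJC23 substrates (250 nM, 4x), 4 h at room temperature. NaOH stop, fluorescence at 560 ex/665 em.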
# [16] = target: Single-stranded DNA cytosine deaminase (Homo sapiens) (UniProt Q9GZX7); assay: Validation qHTS assay for inhibitors of Activation Induced Cytidine Deaminase (AID): AID signal (AID 1347429)
# Chain of Single-stranded DNA cytosine deaminase (Homo sapiens) (Q9GZX7 whole entry, looked up): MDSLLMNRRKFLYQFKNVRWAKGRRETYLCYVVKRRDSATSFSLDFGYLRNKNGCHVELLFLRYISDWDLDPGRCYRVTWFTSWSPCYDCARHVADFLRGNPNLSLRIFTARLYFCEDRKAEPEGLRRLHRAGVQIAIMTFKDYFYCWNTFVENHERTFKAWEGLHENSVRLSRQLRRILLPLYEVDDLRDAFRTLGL
# Outline: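 AID and UDG were combined and compounds added at final up to 114 uM, then DJC20/DJC23 FRET substrate was added for 4 hr at room temperature. NaOH was then added for 30 min before fluorescence was read at 540/590 nm.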
# [17] = target: Calcium and integrin-binding protein 1 (Homo sapiens) (UniProt Q99828); assay: Confirmatory qHTS for Identification of Calcium Integrin Binding Protein 1 (CIB1) Competitor (AID 1508617); note: nearly all actives have a fitted effect of over 65% in size; note: potency is the fitted concentration of half-maximal effect
# Outline: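 Fluorescence polarization competition: CIB1-GST (1 uM final) in 5 mM HEPES pH 7.4, 125 mM NaCl, 5 mM CaCl2, 0.01% Tween20 preincubated 15 min RT with compound (up to 114 uM), then FITC-alphaIIb peptide (100 nM) added, 15 min RT.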
# [18] = Primary qHTS for inhibitors of La Crosse Virus (LACV) - induced cell death in SH-SY5Y cells (AID 1508616);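 note: top concentration of the series differs between compounds; higher means more rescue of cells from virus-induced death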
# Outline: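 Luminescent ATP readout (ATPLite 1step, 5 min room temperature) measured rescue from LACV-induced death after 6 days of infection at 0.01 MOI; normalized to infected DMSO wells and uninfected DMSO wells.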
smiles,measurement,setting,value
CC1OC(O[C@H]2[C@@H](O)C[C@@]3(C)C([C@H](O)C[C@]4(C)C3CC=C3C5CC(C)(C)CC[C@]5(C(=O)OC5OC(CO)C(O)C(O)C5OC5OCC(OC6OCC(OC7OCC(O)C(O)C7O)C(O)C6O)C(OC6OCC(O)(CO)C6O)C5O)CC[C@]34C)[C@]2(C)CO)C(O)C(O)C1O (stereo not given in full),"activity change, negative = inhibition",[1],-4.55% [at 12.4 µM]
CC1=C2C(=O)O[C@@H](c3ccoc3)[C@]2(C)CCC1,outcome,[2],inactive
same,outcome,[3],inactive
same,outcome,[4],inactive
same,outcome,[5],inactive
same,outcome,[6],inactive
same,outcome,[7],inactive
same,outcome,[8],inactive
same,Potency,[1],inactive
O=C(c1ccc(NS(=O)(=O)c2cccc3cccnc23)cc1)N1CCN(CC2CC2)CC1,Potency,[9],inactive
same,Potency,[1],inactive
CC1[C@@H](O)[C@@H](O)C2[C@]3(C)C(C[C@H]4OC(=O)[C@H](O)[C@]1(O)[C@@]24C)C(C)(O)C[C@H](O)[C@H]3O (stereo not given in full),Potency,[1],inactive
CO[C@@]12CC3[C@@H]([C@@H](O)[C@@H](OC(C)=O)C4[C@](C)(COC(C)=O)CCC[C@]34C)[C@@H](C)C1=CC(=O)O2 (stereo not given in full),Potency,[1],inactive
COc1c2c(c(C)c3c1C(=O)OC3)OC1(C)CC(O)C3(O)C(C)(C)OC(=O)CCC3(C)C1C2 (stereo not given),Potency,[1],inactive
O=C(NC[C@H](O)CN1CCc2ccccc2C1)c1cc(NC2COC2)ncn1,Potency,[1],inactive
CN1Cc2c(N)cccc2C(c2ccccc2)C1 (stereo not given),outcome,[10],inactive
same,outcome,[11],inactive
same,outcome,[12],inactive
same,outcome,[13],inactive
same,outcome,[14],inactive
same,outcome,[15],inactive
same,outcome,[16],inactive
same,Potency,[1],inactive
C[C@@H](O)[C@H](N)C(=O)N1CCC[C@H]1C(=O)N1CCC[C@H]1C(=O)N[C@H](C(N)=O)[C@@H](C)O (H-TPPT-NH2),Potency,[1],inactive
NC(=O)c1cccc(-c2cc(O)cc(OC(=O)NC3CCCCC3)c2)c1,Potency,[1],inactive
O=C(C1CC1)N1CC[C@@H](Cc2n[nH]c(=O)n2-c2ccc(-c3ccc4occc4c3)cc2)C1,Potency,[1],inactive
CCOC(=O)[C@H]1O[C@@H]1C(=O)N[C@@H](CC(C)C)C(=O)NCCC(C)C,Potency,[9],inactive
same,Potency,[1],inactive
OC[C@H]1O[C@@H](Oc2ccc(O)c3cccc(O)c23)[C@H](O)[C@@H](O)[C@@H]1O,Potency,[17],11.2 µM (active)
C=CCc1ccc(O[C@@H]2O[C@H](CO)[C@@H](O)[C@H](O)[C@H]2O)c(OC)c1,Potency,[1],inactive
COc1cc(C2Oc3c(O)cc(CCCO)cc3C2CO)ccc1O[C@H]1O[C@H](C)[C@@H](O)[C@H](O)[C@@H]1O (stereo not given in full),Potency,[1],inactive
CNC(=O)c1ccc(Nc2ncc(C(F)(F)F)c(NCc3nccnc3N(C)S(C)(=O)=O)n2)cc1,Potency,[9],5.23 µM (active)
same,Potency,[1],inactive
CC[C@@H](c1ccc(F)c(F)c1)n1c(C(=O)OC)c(-c2ccno2)[nH]c1=S,Potency,[17],inactive
CCCCN(CCCC)C(=O)CN1C[C@H](c2ccc3c(c2)OCO3)[C@@H](C(=O)O)[C@@H]1c1ccc(OC)cc1,Potency,[9],inactive
same,Potency,[1],inactive
CC(=O)OC(C)OC(=O)C(C)c1ccc(-c2ccccc2)c(F)c1 (stereo not given),outcome,[11],inactive
same,outcome,[13],inactive
same,outcome,[14],inactive
same,outcome,[18],inactive
same,Potency,[1],inactive
CC(=O)c1c(O)cc2cccc3c2c1CC(C)(O)O3 (stereo not given),Potency,[17],39.8 µM (active)
C/C=C/C=C/C(CC(=O)O)Nc1ccc(C=O)cc1 (stereo not given),outcome,[2],inactive
same,outcome,[3],inactive
same,outcome,[4],inactive
same,outcome,[5],inactive
same,outcome,[6],inactive
same,outcome,[7],inactive
same,outcome,[8],inactive
same,Potency,[1],inactive
